# Laboratory results: PubChem BioAssay (NCATS)
# Inconclusive results are not listed. A call without a number means that no potency is given here. The source made the active and inactive calls. Calls follow the shape of the dose curve; as a rule, active = well fitted cell-killing curve with a large enough effect; inconclusive = small, poorly fitted or top-dose-only effect, or effect the other way; inactive = no such curve, though single readings can be large or run the other way.
# Assay: Quantitative High-Throughput drug screen in 47 multiple myeloma cell lines against the NCATS MIPE library collection: KMS12PE_JCRB cell viability assay (AID 1918972); also: nearly all actives have a fitted effect of over 30% in size
# Details: KMS12PE myeloma viability, CellTiter-Glo ATP, 48 h; series mostly up to 45.8 µM
# Outline: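 Myeloma cells (500 per well) were exposed to MIPE 4.0 compounds by pin transfer and incubated 48 hours at 37C, 5% CO2. Viability was read as ATP by CellTiter-Glo luminescence, normalised to DMSO (100%) and media-only (0%) wells.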
# Potency is read from the fitted curve at half-maximal effect.
row,SMILES,Potency
1,CCCCC(C=O)NC(=O)C(CC(C)C)NC(=O)OCc1ccccc1 (stereo not drawn),inactive
2,C#CCN(C)CC1=Cc2ccccc2Oc2ccccc21,inactive
3,OC[C@H]1O[C@@H](OCCc2ccc(O)cc2)[C@H](O)[C@@H](O)[C@H]1O,inactive
4,O=C(NCCCCN1CCOCC1)c1cc2ccccc2o1,inactive
5,Oc1ccc(C=Cc2cc(O)cc(O)c2)cc1,inactive
6,Cc1ccc(NC(=O)c2ccc(CN3CCN(C)CC3)cc2)cc1Nc1nc(-c2cccnc2)cs1,18.7 µM (active)
7,CC(C)C[C@@H](N)[C@H](O)C(=O)N[C@H](C(=O)N[C@H](C(=O)N[C@@H](CC(=O)O)C(=O)O)C(C)C)C(C)C,inactive
8,CNc1nc(Nc2ccc(C(=O)N3CCOCC3)cc2OC)ncc1Cl,inactive
9,N[C@@H](CC(=O)N1CCn2c(nnc2C(F)(F)F)C1)Cc1cc(F)c(F)cc1F,inactive
10,Fc1ccc(C(c2ccc(F)cc2)N2CCN(CC=Cc3ccccc3)CC2)cc1,inactive
11,CN(C)CCCNC(=O)c1ccc(-c2cc(O)c3ncccc3c2)cc1,20.9 µM (active)
12,COc1c(C)c2c(c(O)c1CC=C(C)CCC(=O)O)C(=O)OC2,14.8 µM (active)
13,CC=C(C(=CC)c1ccc(O)cc1)c1ccc(O)cc1,16.6 µM (active)
14,COc1ccc(CCN(C)CCCOc2ccc(S(=O)(=O)c3[nH]c4ccccc4c3C(C)C)cc2)cc1OC,inactive
15,O=C(O)Cc1cccc(OCCCN(Cc2cccc(C(F)(F)F)c2Cl)CC(c2ccccc2)c2ccccc2)c1,inactive
16,CCCCC[C@H](O)C=C[C@H]1[C@H](O)CC(=O)[C@H]1CC=CCCCC(=O)O,inactive
17,C[C@H](c1ccc(F)cc1CCCC(=O)O)N(c1cc(F)ccc1F)S(=O)(=O)c1ccc(Cl)cc1,inactive
18,Cc1cc2c(cc1C1(c3ccc(C(=O)O)cn3)CC1)C(C)(C)CCC2(C)C,inactive

row,SMILES,Potency
1,O=C(CCCN1CCN(c2ccc(F)cc2)CC1)NC1c2ccccc2CSc2ccccc21 (stereo not drawn),4.18 µM (active)
2,Cc1ccc(S(=O)(=O)Nc2nc3ccccc3nc2Nc2ccc3nsnc3c2)cc1,0.407 µM (active)
3,CCC=CC[C@H]1C(=O)CC[C@@H]1CC(=O)OC,inactive
4,CN(C)c1nc(Cc2ccc(NC(=O)c3ccc(C(F)(F)F)cc3)cc2)nc(N(C)C)c1CC(=O)O,inactive
5,COC(=O)N1CCN(Cc2cccc(NC(=O)Nc3ccc(C)nc3)c2F)CC1,inactive
6,O=C1NC(=O)C(=Cc2ccc(-c3ccc(F)cc3O)o2)S1,inactive
7,OCCn1cc(-c2ccc3c(c2)CCC3=NO)c(-c2ccncc2)n1,inactive
8,C[C@]12C=CC(=O)C=C1CC[C@@H]1[C@@H]2[C@@H](O)C[C@@]2(C)[C@@H]1CC[C@]2(O)C(=O)CO,inactive
9,CCCCOCCOc1nc(-c2ccc(C(=O)O)c(F)c2)sc1C,inactive
10,CC(C)(CO)[C@@H](O)C(=O)NCCC(=O)O,inactive
11,O=C(CC12CC3CC(CC(C3)C1)C2)Nc1cccc2nc(NCCNCCO)ccc12,9.35 µM (active)
12,NC[C@H]1O[C@H](O[C@@H]2[C@@H](O)[C@@H](O[C@H]3O[C@H](CO)[C@@H](O)[C@H](N)[C@@H]3O)[C@H](N)C[C@@H]2N)[C@H](O)[C@@H](O)[C@H]1O,inactive
13,CCn1c(-c2nonc2N)nc2cncc(CNC3CCNCC3)c21,1.05 µM (active)
14,CC(=O)OCC(=O)[C@@]1(O)CC[C@H]2[C@@H]3CCC4=CC(=O)C=C[C@]4(C)[C@@H]3[C@@H](O)C[C@@]21C,inactive
15,COc1cc2nccc(Oc3ccc(NC(=O)Nc4ccc(F)cc4F)c(F)c3)c2cc1OC,inactive
16,O=C(O)CCNc1cc(N2CCc3ccccc3CC2)nc(-c2ccccn2)n1,inactive
17,CN[C@H]1[C@@H](O[C@@H]2[C@H](O[C@@H]3[C@@H](O)[C@@H](O)[C@@H](N=C(N)N)[C@@H](O)[C@@H]3N=C(N)N)O[C@H](C)[C@@]2(O)C=O)O[C@@H](CO)[C@@H](O)[C@H]1O,inactive
18,CCCCCCOC(=O)N=C(N)c1ccc(NCc2nc3cc(C(=O)N(CCC(=O)OCC)c4ccccn4)ccc3n2C)cc1,18.7 µM (active)

# Assay: Quantitative High-Throughput drug screen in 47 multiple myeloma cell lines against the NCATS MIPE library collection: KMS26_JCRB cell viability assay (AID 1918975); also: nearly all actives have a fitted effect of over 45% in size
# Details: KMS26 myeloma cells viability, CellTiter-Glo ATP, 48 h; series mostly up to 45.8 µM
# Outline: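 CellTiter-Glo luminescence (ATP) after 48 h compound exposure, 37C/5% CO2; 500 cells/well; MIPE 4.0 approved/investigational drugs pinned in; DMSO = 100%, media only = 0% viability.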
row,SMILES,Potency
1,O=C(NCCCCN1CCOCC1)c1cc2ccccc2o1,inactive
2,C[C@H](c1ccc(F)cc1CCCC(=O)O)N(c1cc(F)ccc1F)S(=O)(=O)c1ccc(Cl)cc1,0.743 µM (active)
3,Cc1cc2c(cc1C1(c3ccc(C(=O)O)cn3)CC1)C(C)(C)CCC2(C)C,14.8 µM (active)
4,CN(C)c1nc(Cc2ccc(NC(=O)c3ccc(C(F)(F)F)cc3)cc2)nc(N(C)C)c1CC(=O)O,inactive
5,O=C(CC12CC3CC(CC(C3)C1)C2)Nc1cccc2nc(NCCNCCO)ccc12,18.7 µM (active)
6,O=C(O)CCNc1cc(N2CCc3ccccc3CC2)nc(-c2ccccn2)n1,inactive
7,CN[C@H]1[C@@H](O[C@@H]2[C@H](O[C@@H]3[C@@H](O)[C@@H](O)[C@@H](N=C(N)N)[C@@H](O)[C@@H]3N=C(N)N)O[C@H](C)[C@@]2(O)C=O)O[C@@H](CO)[C@@H](O)[C@H]1O,inactive
